Data on 29 sequences can be found in article PMC5700166.

What all share (assay): protein-binding microarray (PBM); PBM: ~300 nM protein, 6 mM HEPES pH 7.8, 80 mM KCl, 0.5 mM EDTA, 0.5 mM EGTA, 6% glycerol, 35 ng/ul poly-dIdC, 1% milk, 1 h, room temperature; Ap Aiptasia and Nv Nematostella (sea anemones) / Co Capsaspora / Aq Amphimedon (sponge) / Dm Drosophila / Hu human; RHD is the Rel homology domain; high values mean tight binding
What all share (conditions): dsDNA, one strand shown

For assay [1], the target named is T1, GST-Ap-NF-kB RHD (Exaiptasia pallida (Aiptasia), UniProt A0A913YAJ5 2-422).
T1 sequence: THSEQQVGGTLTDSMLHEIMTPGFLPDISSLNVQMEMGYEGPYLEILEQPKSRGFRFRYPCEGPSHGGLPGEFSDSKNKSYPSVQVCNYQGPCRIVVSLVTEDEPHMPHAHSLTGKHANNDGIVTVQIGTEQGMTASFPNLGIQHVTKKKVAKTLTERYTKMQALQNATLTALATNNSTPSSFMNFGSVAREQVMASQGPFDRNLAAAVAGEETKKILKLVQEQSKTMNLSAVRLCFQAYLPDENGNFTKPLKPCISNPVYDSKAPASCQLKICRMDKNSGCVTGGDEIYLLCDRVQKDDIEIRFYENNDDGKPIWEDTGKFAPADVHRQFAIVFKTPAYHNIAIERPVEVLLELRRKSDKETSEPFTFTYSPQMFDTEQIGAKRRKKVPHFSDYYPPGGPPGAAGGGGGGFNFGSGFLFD

For assay [2], the target named is T2, GST-Nv-NF-kB (Cys allele) (Nematostella vectensis, UniProt E5G601 2-411).
T2 sequence: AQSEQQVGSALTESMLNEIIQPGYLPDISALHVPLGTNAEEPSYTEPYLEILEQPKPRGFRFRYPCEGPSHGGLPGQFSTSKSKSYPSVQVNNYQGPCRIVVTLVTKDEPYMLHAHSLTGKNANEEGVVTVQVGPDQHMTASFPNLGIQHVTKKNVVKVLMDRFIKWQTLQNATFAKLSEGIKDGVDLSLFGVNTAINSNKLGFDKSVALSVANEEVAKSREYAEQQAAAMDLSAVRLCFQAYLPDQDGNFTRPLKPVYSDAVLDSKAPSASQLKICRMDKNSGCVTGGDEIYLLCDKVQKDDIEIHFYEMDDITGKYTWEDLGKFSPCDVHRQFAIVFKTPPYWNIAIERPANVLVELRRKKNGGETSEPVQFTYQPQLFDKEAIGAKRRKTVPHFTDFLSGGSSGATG

The target of assay [3] is T3, GST-Dm-Relish (Drosophila melanogaster, UniProt Q94527 99-473).
T3 sequence: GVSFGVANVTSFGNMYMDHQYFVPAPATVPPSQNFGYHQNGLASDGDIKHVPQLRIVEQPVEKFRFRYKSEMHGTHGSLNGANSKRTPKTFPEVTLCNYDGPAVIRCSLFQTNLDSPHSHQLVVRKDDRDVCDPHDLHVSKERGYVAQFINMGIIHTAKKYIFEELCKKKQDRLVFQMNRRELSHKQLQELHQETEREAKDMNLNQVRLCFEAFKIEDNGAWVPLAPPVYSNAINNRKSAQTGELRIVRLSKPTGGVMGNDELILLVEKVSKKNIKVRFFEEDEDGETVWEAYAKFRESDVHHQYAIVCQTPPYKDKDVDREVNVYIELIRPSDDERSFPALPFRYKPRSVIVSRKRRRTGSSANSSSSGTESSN

Assay [4] has as its target T4, GST-Aq-NF-kB (Amphimedon queenslandica, UniProt A9Y5G7 2-389).
T4 sequence: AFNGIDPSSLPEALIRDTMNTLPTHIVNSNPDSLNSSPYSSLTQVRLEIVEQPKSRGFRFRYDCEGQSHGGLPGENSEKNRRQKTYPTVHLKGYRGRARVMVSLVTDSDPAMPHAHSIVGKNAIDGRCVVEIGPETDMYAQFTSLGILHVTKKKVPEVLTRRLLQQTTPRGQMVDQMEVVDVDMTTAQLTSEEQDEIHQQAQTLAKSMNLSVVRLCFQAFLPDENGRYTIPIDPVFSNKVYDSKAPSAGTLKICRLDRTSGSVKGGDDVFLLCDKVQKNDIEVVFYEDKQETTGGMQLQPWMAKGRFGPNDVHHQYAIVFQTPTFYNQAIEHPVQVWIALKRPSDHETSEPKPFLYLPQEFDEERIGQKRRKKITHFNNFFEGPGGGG

Consider “CCGATTAACATCAGGGACTCACCTGATGTTAATCGGGTCTTGATTCGCTTGACGCTGCTG”, for which the binding signal in assay [1] amounted to 3.77 z-score; in assay [2], 3.19 z-score; in assay [3], 7.74 z-score; in assay [4] it was 4.68 z-score.
The like results for “CCGATTAACATCAGGAGATACCCTGATGTTAATCGGGTCTTGATTCGCTTGACGCTGCTG” were, in that order, 3.04 z-score, 3.44 z-score, 3.18 z-score and 6.4 z-score.
With “CCGATTAACATCAGGCAAATCCCTGATGTTAATCGGGTCTTGATTCGCTTGACGCTGCTG”, the binding signal in assay [1] was found to be 1.95 z-score; in assay [2], 2.27 z-score; in assay [3] it was 1.36 z-score; in assay [4], 4.16 z-score.
The like results for “CCGATTAACATCAGGGACAGCCCTGATGTTAATCGGGTCTTGATTCGCTTGACGCTGCTG” were, in that order, 3.43 z-score, 4.69 z-score, 2.23 z-score and 6.35 z-score.
As for “CCGATTAACATCAAAAAAATACCTGATGTTAATCGGGTCTTGATTCGCTTGACGCTGCTG”, the binding signal was 1.95 z-score in assay [1], 2.83 z-score in assay [2], 5.83 z-score in assay [3] and 3.53 z-score in assay [4].
In the case of “CCGATTAACATCAGGGATTCTCATGATGTTAATCGGGTCTTGATTCGCTTGACGCTGCTG”, the binding signal in assay [1] came out at 2.96 z-score; in assay [2] it was 1.8 z-score; in assay [3] it was 2.59 z-score; in assay [4], 2.67 z-score.
For “CCGATTAACATCATGAAGACCCCTGATGTTAATCGGGTCTTGATTCGCTTGACGCTGCTG” the same measures were 2.6 z-score, 1.18 z-score, 1.35 z-score and 2.25 z-score.
For “CCGATTAACATCAAGGGAAGCCCTGATGTTAATCGGGTCTTGATTCGCTTGACGCTGCTG” the same measures were 2.12 z-score, 1.83 z-score, 7.5 z-score and 3.99 z-score.
The like results for “CCGATTAACATCAGGAAAAACCCTGATGTTAATCGGGTCTTGATTCGCTTGACGCTGCTG” were, in that order, 4.35 z-score, 5.86 z-score, 6.52 z-score and 7.68 z-score.
Regarding “CCGATTAACATCAGGAATCCCTATGATGTTAATCGGGTCTTGATTCGCTTGACGCTGCTG”, the binding signal came out at 2.79 z-score in assay [1], 2.15 z-score in assay [2], 6.17 z-score in assay [3] and 2.57 z-score in assay [4].
The like results for “CCGATTAACATCAAGGAATTACCTGATGTTAATCGGGTCTTGATTCGCTTGACGCTGCTG” were, in that order, 1.08 z-score, 2.06 z-score, 5.14 z-score and 3.3 z-score.
The like results for “CCGATTAACATCAGGGATTCCAATGATGTTAATCGGGTCTTGATTCGCTTGACGCTGCTG” were, in that order, 1.68 z-score, 1 z-score, 5.16 z-score and 1.78 z-score.
The like results for “CCGATTAACATCAAGGAAAACCCTGATGTTAATCGGGTCTTGATTCGCTTGACGCTGCTG” were, in that order, 2.67 z-score, 2.33 z-score, 4.56 z-score and 4.66 z-score.
Turning to “CCGATTAACATCAAGGGGGTCCCTGATGTTAATCGGGTCTTGATTCGCTTGACGCTGCTG”, the binding signal in assay [1] turned out to be 5.89 z-score; in assay [2] it was 3.29 z-score; in assay [3], 7.16 z-score; in assay [4] it was 4.47 z-score.
The like results for “CCGATTAACATCAGAGAAACCCCTGATGTTAATCGGGTCTTGATTCGCTTGACGCTGCTG” were, in that order, 5.16 z-score, 4.86 z-score, 5.69 z-score and 5.18 z-score.
For “CCGATTAACATCAGGGCATTACCTGATGTTAATCGGGTCTTGATTCGCTTGACGCTGCTG” the same measures were 1.29 z-score, 1.87 z-score, 3.33 z-score and 4.51 z-score.
The like results for “CCGATTAACATCACGGAAGTCCCTGATGTTAATCGGGTCTTGATTCGCTTGACGCTGCTG” were, in that order, 5.31 z-score, 5.39 z-score, 6.53 z-score and 5.41 z-score.
Take “CCGATTAACATCAGGGACCGCCCTGATGTTAATCGGGTCTTGATTCGCTTGACGCTGCTG”: the binding signal amounted to 4.16 z-score in assay [1], 3.55 z-score in assay [2], 1.91 z-score in assay [3] and 6.48 z-score in assay [4].
For “CCGATTAACATCAGGGCATACCCTGATGTTAATCGGGTCTTGATTCGCTTGACGCTGCTG” the same measures were 2.36 z-score, 3.25 z-score, 3.77 z-score and 5.87 z-score.
For the sequence “CCGATTAACATCAGGTAATCACCTGATGTTAATCGGGTCTTGATTCGCTTGACGCTGCTG”, the binding signal was 1.18 z-score in assay [1], 2.2 z-score in assay [2], 5.6 z-score in assay [3] and 4.04 z-score in assay [4].
Take “CCGATTAACATCAGGGTTTTCCATGATGTTAATCGGGTCTTGATTCGCTTGACGCTGCTG”: the binding signal was found to be 2.55 z-score in assay [1], 2.18 z-score in assay [2], 5.27 z-score in assay [3] and 4.33 z-score in assay [4].
In the case of “CCGATTAACATCAGGGACCTCCCTGATGTTAATCGGGTCTTGATTCGCTTGACGCTGCTG”, the binding signal in assay [1] was found to be 5.47 z-score; in assay [2], 4.78 z-score; in assay [3], 6.16 z-score; in assay [4], 7.04 z-score.
For “CCGATTAACATCAGAAATCCCGATGATGTTAATCGGGTCTTGATTCGCTTGACGCTGCTG”, the binding signal in assay [1] was determined as 3.14 z-score; in assay [2], 2.98 z-score; in assay [3], 3.98 z-score; in assay [4], 2.24 z-score.
For “CCGATTAACATCAGGAAACTACCTGATGTTAATCGGGTCTTGATTCGCTTGACGCTGCTG” the same measures were 1.63 z-score, 2.51 z-score, 4.48 z-score and 4.72 z-score.
The like results for “CCGATTAACATCAGGACTTTACCTGATGTTAATCGGGTCTTGATTCGCTTGACGCTGCTG” were, in that order, 1.18 z-score, 3.27 z-score, 5.92 z-score and 4.69 z-score.
On to “CCGATTAACATCAAAATTCCACCTGATGTTAATCGGGTCTTGATTCGCTTGACGCTGCTG”, for which the binding signal in assay [1] came to 1.5 z-score; in assay [2], 2.45 z-score; in assay [3], 1.96 z-score; in assay [4], 2.25 z-score.
Turning to “CCGATTAACATCAGGGAGCTACCTGATGTTAATCGGGTCTTGATTCGCTTGACGCTGCTG”, the binding signal was found to be 2.89 z-score in assay [1], 1.88 z-score in assay [2], 1.02 z-score in assay [3] and 3.21 z-score in assay [4].
With “CCGATTAACATCAGGAATTACCATGATGTTAATCGGGTCTTGATTCGCTTGACGCTGCTG”, the binding signal in assay [1] is 1.03 z-score; in assay [2], 1.38 z-score; in assay [3], 4.62 z-score; in assay [4], 3 z-score.
In the case of “CCGATTAACATCAGAGAAGTCCCTGATGTTAATCGGGTCTTGATTCGCTTGACGCTGCTG”, the binding signal in assay [1] amounted to 5.7 z-score; in assay [2], 6.22 z-score; in assay [3], 4.44 z-score; in assay [4], 5.93 z-score.
